# What was measured:
# [1] = target: Protein kinase C gamma type (Homo sapiens) (UniProt P05129); conditions: at 1 µM;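 note: each value is an averaged percent inhibition of the enzyme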
# [2] = target: T1, Protein kinase C iota type (Homo sapiens) (UniProt P41743); conditions: at 0.1 µM
# T1 sequence (whole entry): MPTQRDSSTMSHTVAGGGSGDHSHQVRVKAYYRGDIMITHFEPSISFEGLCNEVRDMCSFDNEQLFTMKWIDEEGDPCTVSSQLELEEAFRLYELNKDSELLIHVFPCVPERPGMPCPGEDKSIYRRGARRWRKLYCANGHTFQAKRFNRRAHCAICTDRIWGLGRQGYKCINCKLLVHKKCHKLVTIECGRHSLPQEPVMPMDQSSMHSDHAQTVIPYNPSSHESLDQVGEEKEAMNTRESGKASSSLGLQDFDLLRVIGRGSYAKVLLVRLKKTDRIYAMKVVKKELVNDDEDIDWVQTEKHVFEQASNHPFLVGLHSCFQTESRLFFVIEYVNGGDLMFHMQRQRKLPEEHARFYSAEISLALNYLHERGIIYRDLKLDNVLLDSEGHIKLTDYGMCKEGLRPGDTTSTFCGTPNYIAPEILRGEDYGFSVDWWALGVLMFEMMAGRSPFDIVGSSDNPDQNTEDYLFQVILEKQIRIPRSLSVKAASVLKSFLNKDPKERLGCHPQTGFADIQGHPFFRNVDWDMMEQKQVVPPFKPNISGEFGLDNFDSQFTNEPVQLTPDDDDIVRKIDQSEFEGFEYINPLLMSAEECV
# [3] = target: T1, Protein kinase C iota type (Homo sapiens); conditions: at 1 µM
# [4] = target: Protein kinase C theta type (Homo sapiens) (UniProt Q04759); conditions: at 0.1 µM
# [5] = target: Protein kinase C theta type (Homo sapiens) (UniProt Q04759); conditions: at 1 µM
# [6] = target: Protein kinase C beta type (Homo sapiens) (UniProt P05771); conditions: at 0.1 µM
# [7] = target: Protein kinase C beta type (Homo sapiens) (UniProt P05771); conditions: at 1 µM
# [8] = target: T2, Serine/threonine-protein kinase D1 (Homo sapiens) (UniProt Q15139); conditions: at 0.1 µM
# T2 sequence (whole entry): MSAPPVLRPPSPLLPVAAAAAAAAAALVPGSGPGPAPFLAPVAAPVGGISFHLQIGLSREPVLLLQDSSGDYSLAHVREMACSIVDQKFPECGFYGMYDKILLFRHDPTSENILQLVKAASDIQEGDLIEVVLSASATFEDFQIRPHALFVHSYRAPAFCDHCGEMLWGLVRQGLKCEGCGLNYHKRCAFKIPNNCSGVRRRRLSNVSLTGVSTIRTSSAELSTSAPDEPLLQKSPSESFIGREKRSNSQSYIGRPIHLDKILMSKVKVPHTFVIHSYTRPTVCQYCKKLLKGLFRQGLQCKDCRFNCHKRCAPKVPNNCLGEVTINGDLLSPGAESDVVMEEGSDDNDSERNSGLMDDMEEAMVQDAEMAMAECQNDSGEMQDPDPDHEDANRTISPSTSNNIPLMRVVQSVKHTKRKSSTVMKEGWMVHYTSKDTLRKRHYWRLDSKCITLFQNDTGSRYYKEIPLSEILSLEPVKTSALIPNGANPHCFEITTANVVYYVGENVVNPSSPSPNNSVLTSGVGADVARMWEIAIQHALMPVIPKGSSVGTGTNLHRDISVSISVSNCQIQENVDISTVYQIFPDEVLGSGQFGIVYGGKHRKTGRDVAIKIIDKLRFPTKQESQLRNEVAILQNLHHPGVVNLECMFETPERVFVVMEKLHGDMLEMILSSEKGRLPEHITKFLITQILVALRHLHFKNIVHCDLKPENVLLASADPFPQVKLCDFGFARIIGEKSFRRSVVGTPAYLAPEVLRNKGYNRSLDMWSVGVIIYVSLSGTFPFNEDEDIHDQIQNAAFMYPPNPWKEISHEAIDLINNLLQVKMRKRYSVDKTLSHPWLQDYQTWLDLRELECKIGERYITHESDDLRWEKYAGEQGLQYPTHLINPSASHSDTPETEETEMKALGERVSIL
# [9] = target: T2, Serine/threonine-protein kinase D1 (Homo sapiens); conditions: at 1 µM
# [10] = target: T3, Serine/threonine-protein kinase D2 (Homo sapiens) (UniProt Q9BZL6); conditions: at 0.1 µM
# T3 sequence (whole entry): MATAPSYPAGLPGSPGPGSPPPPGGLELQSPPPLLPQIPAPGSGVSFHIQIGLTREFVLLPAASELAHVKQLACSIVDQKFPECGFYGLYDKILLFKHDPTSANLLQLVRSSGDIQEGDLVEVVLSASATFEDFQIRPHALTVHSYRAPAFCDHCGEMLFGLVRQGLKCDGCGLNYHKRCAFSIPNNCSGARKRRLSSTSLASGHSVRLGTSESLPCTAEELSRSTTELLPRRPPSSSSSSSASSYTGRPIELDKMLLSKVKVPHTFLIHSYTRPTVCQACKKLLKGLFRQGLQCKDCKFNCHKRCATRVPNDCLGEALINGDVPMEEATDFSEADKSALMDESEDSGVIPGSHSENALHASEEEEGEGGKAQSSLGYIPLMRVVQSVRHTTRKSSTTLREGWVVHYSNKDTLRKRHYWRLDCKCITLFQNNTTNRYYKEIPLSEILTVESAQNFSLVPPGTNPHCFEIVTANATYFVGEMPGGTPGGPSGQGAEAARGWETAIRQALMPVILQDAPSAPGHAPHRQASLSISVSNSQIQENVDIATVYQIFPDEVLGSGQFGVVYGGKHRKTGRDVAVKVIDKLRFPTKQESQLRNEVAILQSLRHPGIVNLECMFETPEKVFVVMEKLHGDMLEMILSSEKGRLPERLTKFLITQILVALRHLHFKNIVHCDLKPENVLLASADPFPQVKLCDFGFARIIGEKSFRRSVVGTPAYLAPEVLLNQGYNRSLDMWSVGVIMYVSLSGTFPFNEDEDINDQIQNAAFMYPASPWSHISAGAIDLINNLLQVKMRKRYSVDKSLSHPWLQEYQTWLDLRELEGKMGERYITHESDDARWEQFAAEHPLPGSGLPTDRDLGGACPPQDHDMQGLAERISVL
# [11] = target: T3, Serine/threonine-protein kinase D2 (Homo sapiens); conditions: at 1 µM
# [12] = target: T4, Serine/threonine-protein kinase D3 (Homo sapiens) (UniProt O94806); conditions: at 0.1 µM
# T4 sequence (whole entry): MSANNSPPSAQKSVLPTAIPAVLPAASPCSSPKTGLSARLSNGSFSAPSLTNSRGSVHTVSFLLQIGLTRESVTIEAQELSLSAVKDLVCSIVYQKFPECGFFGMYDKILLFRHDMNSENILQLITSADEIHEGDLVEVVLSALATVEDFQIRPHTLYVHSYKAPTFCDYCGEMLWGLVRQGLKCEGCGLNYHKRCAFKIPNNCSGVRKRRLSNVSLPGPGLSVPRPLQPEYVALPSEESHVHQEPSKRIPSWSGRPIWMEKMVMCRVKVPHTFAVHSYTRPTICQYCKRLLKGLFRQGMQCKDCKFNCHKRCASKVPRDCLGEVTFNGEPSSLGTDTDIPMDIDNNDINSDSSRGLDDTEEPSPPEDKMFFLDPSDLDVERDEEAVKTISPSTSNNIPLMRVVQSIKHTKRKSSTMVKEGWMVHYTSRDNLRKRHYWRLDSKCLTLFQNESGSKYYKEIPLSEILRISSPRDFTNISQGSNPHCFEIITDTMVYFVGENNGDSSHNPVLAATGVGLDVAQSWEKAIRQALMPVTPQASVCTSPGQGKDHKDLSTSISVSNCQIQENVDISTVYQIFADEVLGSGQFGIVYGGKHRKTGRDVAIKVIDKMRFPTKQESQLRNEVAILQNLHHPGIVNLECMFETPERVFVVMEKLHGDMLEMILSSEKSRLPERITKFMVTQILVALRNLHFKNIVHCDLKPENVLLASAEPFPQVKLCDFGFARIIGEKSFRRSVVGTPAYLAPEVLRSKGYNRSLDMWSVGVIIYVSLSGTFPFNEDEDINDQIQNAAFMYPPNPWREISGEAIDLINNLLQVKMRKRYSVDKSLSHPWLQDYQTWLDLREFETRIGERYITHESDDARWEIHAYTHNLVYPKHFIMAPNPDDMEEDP
# [13] = target: T4, Serine/threonine-protein kinase D3 (Homo sapiens); conditions: at 1 µM
# [14] = target: T5, cGMP-dependent protein kinase 1 (Homo sapiens) (UniProt Q13976); conditions: at 0.1 µM
# T5 sequence (whole entry): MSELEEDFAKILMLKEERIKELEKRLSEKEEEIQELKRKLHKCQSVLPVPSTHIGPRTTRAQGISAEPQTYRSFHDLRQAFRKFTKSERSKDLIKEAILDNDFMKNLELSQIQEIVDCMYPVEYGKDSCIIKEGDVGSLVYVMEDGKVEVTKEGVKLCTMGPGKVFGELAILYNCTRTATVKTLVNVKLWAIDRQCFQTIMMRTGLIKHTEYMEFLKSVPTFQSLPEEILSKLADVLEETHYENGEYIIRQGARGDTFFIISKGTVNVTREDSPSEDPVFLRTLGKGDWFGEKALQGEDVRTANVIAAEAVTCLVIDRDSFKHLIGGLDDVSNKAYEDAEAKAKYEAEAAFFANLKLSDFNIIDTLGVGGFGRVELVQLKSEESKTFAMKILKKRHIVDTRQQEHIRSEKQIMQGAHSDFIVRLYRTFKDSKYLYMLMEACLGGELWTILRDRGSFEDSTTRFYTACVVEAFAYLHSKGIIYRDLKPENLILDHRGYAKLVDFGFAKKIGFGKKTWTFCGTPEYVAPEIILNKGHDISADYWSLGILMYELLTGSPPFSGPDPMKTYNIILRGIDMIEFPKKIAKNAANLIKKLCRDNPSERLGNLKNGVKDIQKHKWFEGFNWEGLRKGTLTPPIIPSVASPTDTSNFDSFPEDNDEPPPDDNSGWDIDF
# [15] = target: T5, cGMP-dependent protein kinase 1 (Homo sapiens); conditions: at 1 µM
# [16] = target: T6, cGMP-dependent protein kinase 2 (Homo sapiens) (UniProt Q13237); conditions: at 0.1 µM
# T6 sequence (whole entry): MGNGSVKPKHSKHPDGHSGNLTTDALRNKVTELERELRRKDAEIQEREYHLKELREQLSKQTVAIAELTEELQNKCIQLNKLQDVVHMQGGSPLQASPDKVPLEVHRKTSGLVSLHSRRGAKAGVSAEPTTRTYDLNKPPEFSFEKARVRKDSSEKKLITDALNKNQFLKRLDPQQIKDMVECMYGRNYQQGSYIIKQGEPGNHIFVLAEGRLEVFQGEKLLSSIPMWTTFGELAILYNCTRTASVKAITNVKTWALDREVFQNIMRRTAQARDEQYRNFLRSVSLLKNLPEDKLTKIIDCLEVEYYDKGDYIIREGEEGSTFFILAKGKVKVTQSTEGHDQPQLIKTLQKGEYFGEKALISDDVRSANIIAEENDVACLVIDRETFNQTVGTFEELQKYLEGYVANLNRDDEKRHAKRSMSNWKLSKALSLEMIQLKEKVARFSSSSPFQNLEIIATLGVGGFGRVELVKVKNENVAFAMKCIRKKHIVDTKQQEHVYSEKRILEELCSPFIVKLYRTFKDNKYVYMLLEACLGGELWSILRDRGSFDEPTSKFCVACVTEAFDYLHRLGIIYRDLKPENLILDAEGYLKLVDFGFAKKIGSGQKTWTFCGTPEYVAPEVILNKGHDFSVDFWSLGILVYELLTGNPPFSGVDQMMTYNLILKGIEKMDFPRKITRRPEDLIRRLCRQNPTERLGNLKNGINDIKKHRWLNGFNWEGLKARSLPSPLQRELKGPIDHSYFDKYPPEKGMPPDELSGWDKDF
# [17] = target: T6, cGMP-dependent protein kinase 2 (Homo sapiens); conditions: at 1 µM
# [18] = target: T7, cAMP-dependent protein kinase catalytic subunit PRKX (Homo sapiens) (UniProt P51817); conditions: at 0.1 µM
# T7 sequence (whole entry): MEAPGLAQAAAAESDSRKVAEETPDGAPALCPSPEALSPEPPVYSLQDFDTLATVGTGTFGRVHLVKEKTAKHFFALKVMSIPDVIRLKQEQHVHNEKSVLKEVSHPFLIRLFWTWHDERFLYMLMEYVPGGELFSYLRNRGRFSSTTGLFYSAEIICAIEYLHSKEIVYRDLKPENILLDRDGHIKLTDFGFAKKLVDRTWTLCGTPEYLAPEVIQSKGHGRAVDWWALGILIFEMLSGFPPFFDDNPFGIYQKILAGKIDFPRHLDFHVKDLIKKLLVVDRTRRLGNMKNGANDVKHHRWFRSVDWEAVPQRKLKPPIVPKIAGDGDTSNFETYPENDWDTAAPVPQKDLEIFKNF
# [19] = target: T7, cAMP-dependent protein kinase catalytic subunit PRKX (Homo sapiens); conditions: at 1 µM
# [20] = target: Rho-associated protein kinase 1 (Homo sapiens) (UniProt Q13464); conditions: at 0.1 µM;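 note: values are mean percent inhibition of ROCK1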
# Sequence of Rho-associated protein kinase 1 (Homo sapiens) (Q13464 2-1354 limits assumed): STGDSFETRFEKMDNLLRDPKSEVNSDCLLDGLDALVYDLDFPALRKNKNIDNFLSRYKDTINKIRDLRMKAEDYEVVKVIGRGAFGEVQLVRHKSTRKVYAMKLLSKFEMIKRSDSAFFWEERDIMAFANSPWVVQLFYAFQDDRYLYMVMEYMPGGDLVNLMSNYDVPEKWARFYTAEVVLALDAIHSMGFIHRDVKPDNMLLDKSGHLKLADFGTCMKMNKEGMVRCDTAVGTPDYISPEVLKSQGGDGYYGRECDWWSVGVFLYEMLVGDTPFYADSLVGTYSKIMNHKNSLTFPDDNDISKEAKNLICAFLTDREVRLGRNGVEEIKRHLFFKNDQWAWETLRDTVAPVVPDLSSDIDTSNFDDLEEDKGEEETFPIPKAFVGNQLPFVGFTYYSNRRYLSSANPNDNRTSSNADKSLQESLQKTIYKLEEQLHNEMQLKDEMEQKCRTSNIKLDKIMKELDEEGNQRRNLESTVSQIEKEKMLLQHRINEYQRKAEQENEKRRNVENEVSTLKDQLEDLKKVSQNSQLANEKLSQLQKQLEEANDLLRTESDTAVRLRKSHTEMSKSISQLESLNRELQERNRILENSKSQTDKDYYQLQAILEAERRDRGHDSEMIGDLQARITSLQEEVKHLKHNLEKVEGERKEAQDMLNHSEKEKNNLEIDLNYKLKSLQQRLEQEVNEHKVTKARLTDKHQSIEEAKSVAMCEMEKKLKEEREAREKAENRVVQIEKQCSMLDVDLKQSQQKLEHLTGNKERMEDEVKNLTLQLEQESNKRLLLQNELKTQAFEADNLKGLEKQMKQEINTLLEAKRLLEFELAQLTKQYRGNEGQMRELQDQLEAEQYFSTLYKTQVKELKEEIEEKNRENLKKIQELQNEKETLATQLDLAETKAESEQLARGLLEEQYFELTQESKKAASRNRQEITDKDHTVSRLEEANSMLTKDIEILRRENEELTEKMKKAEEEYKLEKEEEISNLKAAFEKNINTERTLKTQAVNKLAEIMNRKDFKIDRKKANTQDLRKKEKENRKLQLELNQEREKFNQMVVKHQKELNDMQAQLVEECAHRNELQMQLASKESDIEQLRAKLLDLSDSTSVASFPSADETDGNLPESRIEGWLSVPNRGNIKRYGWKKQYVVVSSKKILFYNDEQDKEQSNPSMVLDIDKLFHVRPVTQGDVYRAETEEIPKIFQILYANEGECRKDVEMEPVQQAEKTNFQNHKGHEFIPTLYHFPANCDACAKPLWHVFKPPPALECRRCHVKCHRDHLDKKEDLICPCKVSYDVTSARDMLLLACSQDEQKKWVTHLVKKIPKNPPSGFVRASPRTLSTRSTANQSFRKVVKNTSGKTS
# Sequence of Protein kinase C beta type (Homo sapiens) (P05771 2-671 limits assumed): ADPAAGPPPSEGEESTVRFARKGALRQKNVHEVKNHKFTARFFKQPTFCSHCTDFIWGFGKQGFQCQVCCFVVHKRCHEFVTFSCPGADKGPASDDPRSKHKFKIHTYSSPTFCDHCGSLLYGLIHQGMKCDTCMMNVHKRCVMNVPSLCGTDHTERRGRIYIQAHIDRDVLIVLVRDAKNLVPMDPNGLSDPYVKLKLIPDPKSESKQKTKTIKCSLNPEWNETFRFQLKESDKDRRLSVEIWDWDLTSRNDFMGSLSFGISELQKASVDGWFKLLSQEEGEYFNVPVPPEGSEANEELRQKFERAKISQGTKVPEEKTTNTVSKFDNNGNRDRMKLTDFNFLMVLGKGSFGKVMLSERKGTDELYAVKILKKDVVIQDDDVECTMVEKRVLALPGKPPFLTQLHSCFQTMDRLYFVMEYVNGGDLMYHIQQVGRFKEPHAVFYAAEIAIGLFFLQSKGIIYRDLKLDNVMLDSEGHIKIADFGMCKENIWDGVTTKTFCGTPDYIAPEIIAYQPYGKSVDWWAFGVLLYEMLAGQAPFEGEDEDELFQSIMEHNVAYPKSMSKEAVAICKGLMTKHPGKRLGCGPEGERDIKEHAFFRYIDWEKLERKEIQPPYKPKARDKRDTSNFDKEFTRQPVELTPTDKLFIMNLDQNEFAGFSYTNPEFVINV
# Sequence of Protein kinase C theta type (Homo sapiens) (Q04759 whole entry, looked up): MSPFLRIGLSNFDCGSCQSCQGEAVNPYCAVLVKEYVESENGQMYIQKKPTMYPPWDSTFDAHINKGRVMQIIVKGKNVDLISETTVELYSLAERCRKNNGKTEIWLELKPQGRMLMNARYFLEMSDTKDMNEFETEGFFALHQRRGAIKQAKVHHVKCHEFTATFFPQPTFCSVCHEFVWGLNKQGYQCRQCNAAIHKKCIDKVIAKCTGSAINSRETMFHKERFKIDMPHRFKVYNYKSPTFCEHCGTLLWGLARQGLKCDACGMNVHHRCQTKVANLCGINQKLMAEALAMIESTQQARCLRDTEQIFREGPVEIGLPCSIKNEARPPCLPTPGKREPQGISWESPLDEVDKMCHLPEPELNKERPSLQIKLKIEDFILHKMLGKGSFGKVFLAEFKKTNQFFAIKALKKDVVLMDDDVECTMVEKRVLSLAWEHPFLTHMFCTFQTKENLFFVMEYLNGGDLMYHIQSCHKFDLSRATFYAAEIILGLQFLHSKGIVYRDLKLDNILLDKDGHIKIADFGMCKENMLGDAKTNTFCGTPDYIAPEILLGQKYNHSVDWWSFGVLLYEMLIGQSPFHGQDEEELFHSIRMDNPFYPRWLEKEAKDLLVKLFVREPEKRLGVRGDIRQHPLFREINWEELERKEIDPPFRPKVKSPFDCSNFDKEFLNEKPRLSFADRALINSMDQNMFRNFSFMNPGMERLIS
Structure (SMILES),inhibition [1] [%],inhibition [2] [%],inhibition [3] [%],inhibition [4] [%],inhibition [5] [%],inhibition [6] [%],inhibition [7] [%],inhibition [8] [%],inhibition [9] [%],inhibition [10] [%],inhibition [11] [%],inhibition [12] [%],inhibition [13] [%],inhibition [14] [%],inhibition [15] [%],inhibition [16] [%],inhibition [17] [%],inhibition [18] [%],inhibition [19] [%],inhibition [20] [%]
COc1cc2ncn(-c3cc(O[C@@H](C)c4ccccc4Cl)c(C(N)=O)s3)c2cc1OC,1.93,3.86,4.88,2.16,3.24,1.99,5.36,5.25,6.69,4.18,2.84,4.96,4.78,3.4,4.72,4.02,5.22,3.8,3.91,2.15
CCn1c(-c2nonc2N)nc2cncc(C(=O)N3CC[C@H](N)C3)c21,41.1,8.94,40,5.26,23.8,11.4,45.6,4.56,9.27,6.65,8.24,3.97,7.57,57,82.5,72.7,83.7,31.8,73.4,–
CN1CCC(C(=O)Nc2n[nH]c3nnc(-c4ccccc4)cc23)CC1,5.3,2.28,0.85,2.64,3.84,1.32,1.6,5.4,6.32,4.78,6.42,4.65,5.47,3.6,5.14,2.49,4.4,3.15,6.09,7.45
COc1cc(C)c(NC(=O)CN(C)C)cc1Nc1nc(Nc2cccc(F)c2C(N)=O)c2cc[nH]c2n1,8.9,-0.31,1.29,0.13,0.13,0.38,0.55,2.21,18.1,3.43,31.9,3.99,38.4,1.52,4.26,1.95,2.22,-0.65,-1.72,0.5
